Test results from ChEMBL document CHEMBL4513141, “CO-ADD screening of NIH (USA) - Clinical Collection” (2021).
Measured potencies and affinities stand elsewhere.

What was measured:
[1] = tested on: Klebsiella pneumoniae; conditions: Concentration 20 uM; ASSAY_TEST Inhibition of Bacterial Growth; detection method Absorption (OD600); MEDIA CAMHB; plate type 384well; NBS; CORNING #3640; time 18 hr
[2] = tested on: Candida albicans; conditions: 20 µM
[3] = tested on: Cryptococcus neoformans; conditions: Concentration 20 uM; ASSAY_TEST Inhibition of Fungal Growth; detection method Resazurin; Absorption (OD600-OD570); plate type 384well; NBS; CORNING #3640

Compound | Inhibition [1] | Inhibition [2] | Inhibition [3]
CC(C)Oc1ccc2c(=O)c(-c3ccccc3)coc2c1 [IPRIFLAVONE] | 12.22% | 3.92% | 2.68%
CCCC1O[C@@H]2C[C@H]3[C@@H]4CCC5=CC(=O)C=C[C@]5(C)[C@H]4[C@@H](O)C[C@]3(C)[C@]2(C(=O)CO)O1 (some centres undefined) [BUDESONIDE] | 10.57% | 2.59% | -1.35%
CC(C)(C#N)c1cc(Cn2cncn2)cc(C(C)(C)C#N)c1 [ANASTROZOLE] | -11.78% | 1.23% | -3.6%
NC(N)=Nc1nc(CSCC/C(N)=N/S(N)(=O)=O)cs1 [FAMOTIDINE] | 2.4% | 3.01% | -2.8%
C#C[C@]1(O)CC[C@H]2[C@@H]3CCc4cc(O)ccc4[C@H]3CC[C@@]21C [ETHINYL ESTRADIOL] | 16.78% | 2.87% | -5.67%
Cc1ccc(O)c([C@H](CCN(C(C)C)C(C)C)c2ccccc2)c1.O=C(O)C(O)C(O)C(=O)O [TOLTERODINE TARTRATE] | 6.3% | 4.41% | -7.64%
Cc1nc2ccccn2c(=O)c1CCN1CCC(C(=O)c2ccc(F)cc2)CC1 [PIRENPERONE] | 8.87% | 3.8% | -7.79%
CNC(=C[N+](=O)[O-])NCCSCc1ccc(CN(C)C)o1.Cl [RANITIDINE HYDROCHLORIDE] | 4.5% | 2.99% | 5.97%
C[C@]12CCC(=O)C=C1CC[C@@H]1[C@@H]2C(=O)C[C@@]2(C)[C@H]1CC[C@]2(O)C(=O)CO [CORTISONE] | 16.58% | 4.46% | 0.81%
c1ccc2[nH]c(-c3cscn3)nc2c1 [THIABENDAZOLE] | 17.05% | 1.43% | -4.52%
CC1CCN(CCCC(=O)c2ccc(F)cc2)CC1.Cl | 24.05% | 2.99% | -4.29%
CC[C@H](C)C(=O)O[C@H]1C[C@H](O)C=C2C=C[C@H](C)[C@H](CC[C@@H](O)C[C@@H](O)CC(=O)[O-])[C@H]21.[Na+] [PRAVASTATIN SODIUM] | 13.36% | 4.25% | -0.35%
NC(=O)N1c2ccccc2CC(=O)c2ccccc21 [OXCARBAZEPINE] | 3.69% | 2.7% | -4.73%
CCN(CC)CC1CCCCN1CC(=O)N1c2ccccc2C(=O)Nc2cccnc21 (centres undefined) [OTENZEPAD] | 12.92% | 3.03% | 3.45%
CCC(=O)O[C@]1(C(=O)CCl)[C@@H](C)C[C@H]2[C@@H]3CCC4=CC(=O)C=C[C@]4(C)[C@@]3(F)[C@@H](O)C[C@@]21C [CLOBETASOL PROPIONATE] | -2.85% | 0.73% | 4.34%
COc1ccccc1N1CCN(CCCNc2cc(=O)n(C)c(=O)n2C)CC1.Cl [URAPIDIL HYDROCHLORIDE] | 17.15% | 3.19% | -6.92%
CN1CCC(=C2c3ccccc3C=Cc3ccccc32)CC1.Cl [CYPROHEPTADINE HYDROCHLORIDE] | 17.49% | 3.56% | -5.58%
Cl.O=C1c2c(O)ccc(O)c2C(=O)c2c(NCCNCCO)ccc(NCCNCCO)c21 | 7.11% | -4.12% | 21.29%
CC(=O)O[C@H]1C[C@@H]2CC[C@@H]3[C@H](CC[C@@]4(C)[C@H]3C[C@H]([N+]3(C)CCCCC3)[C@@H]4OC(C)=O)[C@@]2(C)C[C@@H]1N1CCCCC1.[Br-] [VECURONIUM BROMIDE] | -0.14% | 5.46% | 2.54%
Cl.c1ccc2c(c1)CCCC2C1=NCCN1 (centres undefined) [TETRAHYDROZOLINE HYDROCHLORIDE] | 14.26% | 3.03% | -3.23%
CC(=O)OCC(=O)NCCCOc1cccc(CN2CCCCC2)c1.Cl [ROXATIDINE ACETATE HYDROCHLORIDE] | 15.18% | 3.06% | -4.65%
COc1ccccc1OCCNCC(O)COc1cccc2[nH]c3ccccc3c12 (centres undefined) [CARVEDILOL] | 14.17% | 1.69% | 1.85%
O=C1CN(/N=C/c2ccc(-c3ccc([N+](=O)[O-])cc3)o2)C(=O)[N-]1.[Na+] [DANTROLENE SODIUM] | 2.98% | 0.63% | 5.43%
